Source: PubChem
S2 tox – cell viability loss in ATXN counter-screen; 400,000 compounds, 0.49% hits; Potency, µM (series often up to 56.7 µM), actives largely listed as cytotoxic; S2 cells (HEK-293 line with an ATXN2-luciferase reporter) viability, CellTiter-Fluor protease fluorescence, 24 h; note: nearly all actives have a fitted effect of over 40% in size
DT40 TDP1 no CPT – qHTS for Inhibitors of human tyrosyl-DNA phosphodiesterase 1 (TDP1): qHTS in cells in absence of CPT; 420,000 compounds, 15% hits; AID 686978, 2013; DT40 Tdp1-/- hTDP1 cells, no CPT, ATP luminescence, 48 h; Potency, µM (doses to about 46.2 µM), hits mostly inhibitors; note: nearly all actives have a fitted effect of over 55% in size
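Growth of hTDP1-complemented DT40 Tdp1-knockout cells is measured by ATP luminescence after at least 48 hr compound exposure at 37 °C, with DMSO substituting for the 20 nM CPT used in the parallel screen.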
TGFb SMAD3 inh – inhibitors of TGF-b signaling. AID 588855. Potency, µM (titrated, usually from 46.1 µM), actives largely listed as inhibitors. 410,000 compounds, 1.2% hits. HepG2 CAGA-GFP TGF-b/SMAD3 reporter, GFP fluorescence, 18 h; TGF-beta stimulated, 500 pg/mL final; note: nearly all actives have a fitted effect of over 65% in size
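Per well, imaged GFP fluorescence of HEPG2 CAGA-GFP cells gives the signal; cells get compound, then TGF-beta (500 pg/mL final), 18 h at 37 degrees C; %Activity versus -TGF-beta and +DMSO controls.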
HepG2 tox – HepG2 cytotoxicity, counter-screen for TGF-b inhibitors; HepG2 CAGA-GFP viability, ATP luminescence, 18 h; Potency, µM (top dose mostly 46.1 µM), most hits filed as cytotoxic; 410,000 compounds, 0.76% hits
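CellTiter-Glo luminescence gave cytotoxicity after 18 hours at 37 degrees C. The cells were HepG2 CAGA-GFP in 1% FBS DMEM, stimulated with 500 pg/mL TGF-beta after compound addition. %Activity was normalised to no-cell wells (complete cell-killing) and DMSO (no toxicity), and curves were fitted and classified.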
TDP1 cell CPT – growth inhibition of DT40 Tdp1-/-;hTDP1 cells with camptothecin (screen for TDP1 inhibitors); chicken DT40 Tdp1-/-;hTDP1 cells + 20 nM CPT, ATP luminescence, 48 h; Potency, µM (top dose mostly 46.2 µM), most hits filed as inhibitors; AID 686979; 420,000 compounds, 12% hits; note: nearly all actives have a fitted effect of over 55% in size
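Chicken DT40 Tdp1-/- cells complemented with human TDP1, 400 cells/well, exposed to compounds plus 20 nM camptothecin for at least 48 h at 37 C; viability read as ATP content by CellTiter-Glo luminescence.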
ATXN2 expr inh – reduces ATXN2 reporter expression in HEK-293 cells; Potency, µM (series often up to 57 µM), usual class: inhibitors; HEK-293 ATXN2-luciferase reporter, luminescence, 24 h; 360,000 compounds, 0.72% hits; AID 1745845; note: nearly all actives have a fitted effect of over 55% in size
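qHTS (up to 57 uM final) was run with 24 h compound exposure of reporter cells at 37 °C. Each well was multiplexed: SteadyGlo luminescence measured ATXN2-luciferase expression after a fluorogenic Gly-Phe-AFC viability readout (25 uM final).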
A number is an active result. In the library only some 17% were active in any assay of this set; here they are far more common. Calls come from the whole dose curve; as a rule, active = well fitted curve in the direction sought with a large enough effect; inconclusive = small, poorly fitted or top-dose-only effect, or another doubt; inactive = no such curve, though single readings can be large; an effect the other way counts as inactive or inconclusive.

For COc1ccc(NC(=O)/C=C/c2cc(OC)c(OC)c(OC)c2)cn1 the results were S2 tox inactive, DT40 TDP1 no CPT inactive, TGFb SMAD3 inh inactive, HepG2 tox inactive and TDP1 cell CPT inactive.
NNC(=O)c1cccn(Cc2cccc(C(F)(F)F)c2)c1=O was read as S2 tox inactive, DT40 TDP1 no CPT inconclusive, TGFb SMAD3 inh inactive, HepG2 tox inactive, TDP1 cell CPT 15µM and ATXN2 expr inh inactive.
O=C(NCCCc1nc2ccccc2n1Cc1ccccc1Cl)c1ccco1 was read as S2 tox inconclusive, DT40 TDP1 no CPT 16µM, TGFb SMAD3 inh inconclusive, HepG2 tox inactive, TDP1 cell CPT 29µM and ATXN2 expr inh inconclusive.
`CCN(CC)c1ccc(C=NNc2ccc([N+](=O)[O-])cn2)cc1` gave S2 tox inactive, DT40 TDP1 no CPT inconclusive, TGFb SMAD3 inh inactive, HepG2 tox inactive, TDP1 cell CPT 21µM and ATXN2 expr inh inactive.
Screening CCc1cc(C(=O)Nc2cc(S(=O)(=O)N(CC)CC)ccc2N2CCOCC2)sc1C returned S2 tox inactive, DT40 TDP1 no CPT inconclusive, TGFb SMAD3 inh inconclusive, HepG2 tox inactive, TDP1 cell CPT 21µM and ATXN2 expr inh inactive.
`Cc1cc2ccccn2c1C(=O)c1ccc([N+](=O)[O-])o1` gave S2 tox inconclusive, DT40 TDP1 no CPT 18.4µM, TGFb SMAD3 inh 11.2µM, HepG2 tox 11.2µM, TDP1 cell CPT 23.1µM and ATXN2 expr inh inconclusive.
`Cc1ccc(N/N=C2\CS(=O)(=O)N(C)c3ccsc32)cc1` gave S2 tox inactive, DT40 TDP1 no CPT inconclusive, TGFb SMAD3 inh inactive, HepG2 tox inactive, TDP1 cell CPT inconclusive and ATXN2 expr inh inactive.
`CC(=O)Nc1cccc(-c2csc(C(C)(NC(C)=O)c3ccccc3)n2)c1` (stereo not given) gave S2 tox inactive, DT40 TDP1 no CPT inconclusive, TGFb SMAD3 inh inactive, HepG2 tox inactive, TDP1 cell CPT 26µM and ATXN2 expr inh inactive.
Screening COc1cccc(NS(=O)(=O)c2cc(-c3cnc(C4CC4)o3)ccc2C)c1 returned S2 tox inconclusive, DT40 TDP1 no CPT 0.58µM, TGFb SMAD3 inh 2µM, HepG2 tox inactive, TDP1 cell CPT 0.92µM and ATXN2 expr inh inconclusive.
Screening CCN(CC)c1nc2ccccc2c(N)c1-c1ccccc1 returned S2 tox inactive, DT40 TDP1 no CPT 21µM, TGFb SMAD3 inh inconclusive, HepG2 tox inactive, TDP1 cell CPT 13µM and ATXN2 expr inh inactive.
For Cc1ccccc1C(=O)Nc1ccc(S(=O)(=O)NCC2CCCO2)cc1 (stereo not given) the results were S2 tox inconclusive, DT40 TDP1 no CPT 13µM, TGFb SMAD3 inh inactive, HepG2 tox inactive and TDP1 cell CPT 10µM.
`CCNC(=O)NC(=O)C(C)OC(=O)c1oc2ccccc2c1CSC1CCCCC1` (stereo not given) gave S2 tox inconclusive, DT40 TDP1 no CPT inconclusive, TGFb SMAD3 inh inactive, HepG2 tox inactive, TDP1 cell CPT inconclusive and ATXN2 expr inh inactive.
`CCOC(=O)C1(CC2CC2)CCN(C(=O)c2ocnc2C)CC1` gave S2 tox inactive, DT40 TDP1 no CPT inactive, TGFb SMAD3 inh inactive, HepG2 tox inactive, TDP1 cell CPT inactive and ATXN2 expr inh inactive.
CCN(CC)CCCNC1=C(Cl)C(=O)c2ccccc2C1=O was read as S2 tox 24µM, DT40 TDP1 no CPT 4.1µM, TGFb SMAD3 inh 4.5µM, HepG2 tox 3.2µM, TDP1 cell CPT 3.3µM and ATXN2 expr inh inconclusive.
Cc1ccc(C)n1-c1c(C(=O)NCC(C)c2ccccc2)sc2ncccc12 (stereo not given) was read as S2 tox inconclusive, DT40 TDP1 no CPT 18µM, TGFb SMAD3 inh 11µM, HepG2 tox inactive, TDP1 cell CPT 21µM and ATXN2 expr inh inactive.
`CN(C)c1ccc(/C=C/c2ccnc3ccccc23)cc1[N+](=O)[O-]` gave DT40 TDP1 no CPT inactive, TGFb SMAD3 inh inactive, HepG2 tox inactive and TDP1 cell CPT inactive.
For CCN1C(=O)[C@@H]2[C@@H](c3ccc(-c4ccc(C(C)=O)cc4)c(OC)c3)N3CCC[C@@]3(C(=O)OC)[C@@H]2C1=O the results were S2 tox inactive, DT40 TDP1 no CPT inconclusive, TGFb SMAD3 inh inactive, HepG2 tox inactive, TDP1 cell CPT inconclusive and ATXN2 expr inh inactive.
Screening COC(=O)c1ccccc1NC(=O)c1ccc2c(c1)CCN2S(=O)(=O)c1ccc(Cl)cc1 returned S2 tox inactive, DT40 TDP1 no CPT inactive, TGFb SMAD3 inh inactive, HepG2 tox inactive, TDP1 cell CPT inactive and ATXN2 expr inh inactive.
Screening CC1(C)Cc2nc3oc4c(N5CCOCC5)ncnc4c3cc2CO1 returned S2 tox inactive, DT40 TDP1 no CPT inactive, TGFb SMAD3 inh inactive, HepG2 tox inactive, TDP1 cell CPT inconclusive and ATXN2 expr inh inactive.
Screening COc1ccc(NS(=O)(=O)c2ccc3oc4ccccc4c3c2)cn1 returned S2 tox inactive, DT40 TDP1 no CPT inconclusive, TGFb SMAD3 inh inconclusive, HepG2 tox inactive, TDP1 cell CPT 23µM and ATXN2 expr inh inactive.
Screening COC(=O)[C@@H]1CCCN1C(=O)c1c(OC)cc(=O)n2c1CCN(Cc1ccc3c(c1)CCO3)CC2 returned S2 tox inactive, DT40 TDP1 no CPT inactive and TDP1 cell CPT inactive.
`O=C(COC(=O)/C=C/c1ccc(F)cc1)Nc1ccc(S(=O)(=O)N2CCOCC2)cc1` gave S2 tox inactive, DT40 TDP1 no CPT inconclusive, TGFb SMAD3 inh inactive, HepG2 tox inactive, TDP1 cell CPT inconclusive and ATXN2 expr inh inactive.
Screening c1ccc2c(c1)OCCOCCOCCOCCOc1ccccc1OCCOCCOCCO2 returned S2 tox inactive, DT40 TDP1 no CPT 18.4µM, TGFb SMAD3 inh inconclusive, HepG2 tox inactive, TDP1 cell CPT 14.6µM and ATXN2 expr inh inactive.
`Cc1oc2c(cc(NS(=O)(=O)c3ccc(C(C)C)cc3)c3ccccc32)c1C(=O)OCc1ccccc1` gave DT40 TDP1 no CPT inconclusive, TGFb SMAD3 inh inactive, HepG2 tox inactive and TDP1 cell CPT 21µM.
`CCOc1ccc(NC(=O)c2c(Nc3ccccc3C)sc(C(=O)c3ccccc3)c2N)cc1` gave S2 tox inactive, DT40 TDP1 no CPT 12µM, TGFb SMAD3 inh inconclusive, HepG2 tox inactive, TDP1 cell CPT inconclusive and ATXN2 expr inh inactive.
`Cc1ccc(Cn2c(CNS(=O)(=O)c3ccc(Cl)s3)nc3cccnc32)cc1` gave DT40 TDP1 no CPT inconclusive, TGFb SMAD3 inh inactive, HepG2 tox inactive and TDP1 cell CPT inconclusive.
